FLuc counter = qHTS profiling assay for firefly luciferase inhibitor/activator using purifed enzyme and Km concentrations of substrates (counterscreen for miR-21 project); Luciferin 4-monooxygenase (Photinus pyralis), P08659; purified FLuc, Km substrates, luminescence inhibition; Potency, µM (highest dose often 57.5 µM), hits mostly inhibitors; actives 6.9% (n = 360,000); AID 588342, 2011; further: nearly all actives have a fitted effect of over 55% in size
Target sequence (P08659 whole entry, looked up): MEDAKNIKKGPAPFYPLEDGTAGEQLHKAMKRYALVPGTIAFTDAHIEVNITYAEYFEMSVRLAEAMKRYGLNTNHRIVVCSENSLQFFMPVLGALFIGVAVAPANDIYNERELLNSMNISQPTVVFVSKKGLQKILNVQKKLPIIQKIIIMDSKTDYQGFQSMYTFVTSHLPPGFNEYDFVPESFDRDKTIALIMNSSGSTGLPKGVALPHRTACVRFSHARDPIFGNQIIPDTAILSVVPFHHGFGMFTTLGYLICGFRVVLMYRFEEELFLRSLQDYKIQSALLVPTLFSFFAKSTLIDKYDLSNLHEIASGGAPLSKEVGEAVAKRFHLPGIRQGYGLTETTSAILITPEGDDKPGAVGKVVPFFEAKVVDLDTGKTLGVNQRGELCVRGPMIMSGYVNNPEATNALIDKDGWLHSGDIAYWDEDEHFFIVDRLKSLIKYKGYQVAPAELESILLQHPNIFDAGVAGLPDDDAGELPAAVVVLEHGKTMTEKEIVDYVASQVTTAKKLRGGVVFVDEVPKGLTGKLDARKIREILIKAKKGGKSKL
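Biochemical qHTS of compounds, final roughly 60 µM downward over six points, against 10 nM purified firefly luciferase using Km concentrations of substrates (10 uM D-luciferin, 10 uM ATP) in Tris acetate pH 7.5 buffer; luminescence output.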
ELG1 repair inh = qHTS screen for small molecules that inhibit ELG1-dependent DNA repair in human embryonic kidney (HEK293T) cells expressing luciferase-tagged ELG1; Potency, µM (highest dose often 46.1 µM), most hits filed as inhibitors; HEK293T ELG1-luciferase reporter, luminescence, 16 h; DNA damage induced by 5-fluorouridine; actives 2.3% (n = 330,000); further: nearly all actives have a fitted effect of over 55% in size
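Cells (2,000 per well) received 5-fluorouridine plus test compound or DMSO and were incubated 16 hr at 37 °C, 5% CO2. Luciferase activity was read by luminescence 30 min after ONE-Glo addition; signal suppression marked inhibition of damage-induced ELG1 function.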
ELG1 genotoxic = qHTS screen for small molecules that induce genotoxicity in human embryonic kidney (HEK293T) cells expressing luciferase-tagged ELG1 | HEK293T ELG1-luciferase reporter, luminescence, 16 h | AID 504466, 2011 | Potency, µM (highest dose often 46 µM), most hits filed as activators | actives 1.3% (n = 330,000); further: nearly all actives have a fitted effect of over 60% in size
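ELG1-luciferase HEK293T cells, 2,000/well; compound pinned in; 16 hr, 37 °C, 5% CO2; ONE-Glo, 30 min RT; luminescence on CCD imager.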
NPC1 promoter act = qHTS Assay for NPC1 Promoter Activators; actives 2.4% (n = 320,000); Huh7 NPC1 promoter luciferase reporter, 24 h; Potency, µM (highest dose often 9.22 µM), most hits filed as activators; further: nearly all actives have a fitted effect of over 60% in size
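Stable NPC1-promoter luciferase Huh7 line; cpd (DMSO) 24 h, 37 °C, 5% CO2; Amplite luciferase reagent 10 min RT; luminescence readout. qHTS format.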
Rab9 prom act = qHTS Assay for Rab9 Promoter Activators | Huh7 Rab9 promoter-luciferase reporter, luminescence, 24 h | Potency, µM (doses to about 9.22 µM), hits mostly activators | actives 2.8% (n = 320,000) | AID 485297, 2010; further: nearly all actives have a fitted effect of over 60% in size
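Huh7 cells stably carrying a Rab9 promoter-luciferase reporter, 1500 cells per well in OP-MEM I with 10% FBS, treated with compound 24 hours at 37C. Luciferase activity read by luminescence after 10 minutes with Amplite reagent.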
SMN2 splice up = qHTS Assay for Enhancers of SMN2 Splice Variant Expression; actives 2.8% (n = 210,000); HEK293 SMN2-luciferase splicing reporter, luminescence, 30-36 h; Potency, µM (highest dose often 46.1 µM), actives largely listed as activators; further: nearly all actives have a fitted effect of over 55% in size
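HEK293 cells carry an SMN2 minigene-luciferase reporter in which exon 7 inclusion puts luciferase in frame. Cells were seeded at 2000 cells/well, attached for 10-12 hours, then exposed to compounds for 30-36 hours at 37C before ONE-Glo luminescence.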
Hits are given with their value; 0 = inactive; ? = inconclusive; - = no result shown. Hits are enriched below; roughly 9.2% of the tested compounds scored in any of these assays. The call rests on the fitted dose curve; in most records, active means well fitted curve in the direction sought with a large enough effect; inconclusive means small, poorly fitted or top-dose-only effect, or another doubt; inactive means no such curve, though single readings can be large; an effect the other way counts as inactive or inconclusive.

SMILES	FLuc counter	ELG1 repair inh	ELG1 genotoxic	NPC1 promoter act	Rab9 prom act	SMN2 splice up
Nc1ncnc(N)c1N=Nc1ccccc1	0	0	0	0	0	-
O=c1c2c3c(sc2nc2n1CCCCC2)CCCCC3	13.5µM	?	?	3.55µM	3.55µM	11.2µM
COc1ccc(Cl)cc1NC(=O)CSC1=Nc2ccccc2C2=NC(CC(=O)NC3CCCCC3)C(=O)N12 (centres undefined)	0	-	-	-	-	0
CC1=NOC(=O)/C1=C\c1ccc(-c2ccc(Cl)cc2Cl)o1	5.4µM	0	0	0	0	0
Cc1ccc(C(=O)Nc2cc3c(cc2Cl)OCCCO3)cc1	7.6µM	?	?	1.8µM	2µM	11µM
COc1cc(C2Nc3ccccc3C(=O)N2c2ccc(Cl)cc2)c(Cl)cc1OCC(=O)O (centres undefined)	?	?	?	3.2µM	2.5µM	13µM
COc1ccc(C2NC(c3ccc(OC)cc3OC)C(C)C(=O)C2C)c(OC)c1 (centres undefined)	0	0	0	0	0	0
CNc1oc(/C=C/c2cccc(OC)c2)nc1C#N	15.1µM	?	20.6µM	0	0	-
Cc1ccc(-n2c(C)c([N+](=O)[O-])c3ccc(O)c(CN(C)C)c32)cc1	0	?	0	0	0	0
O=C(c1cc(COc2ccc(F)cc2F)on1)N1CCSCC1	15.1µM	?	20.6µM	?	2.51µM	-
CCC(=O)N(Cc1ccco1)c1nc(-c2ccc(OC)cc2)cs1	0	?	0	0	?	0
Cc1cccnc1Sc1c([N+](=O)[O-])ncn1C	0	0	0	0	0	0
Cc1ccc(-c2nn(-c3ccccc3)cc2C(=O)N2CCN(C3CCS(=O)(=O)C3)CC2)cc1 (centres undefined)	?	0	0	0	0	-
CCN(CC)c1ccc(NC(=O)c2cc3c(OC)cccc3[nH]2)cc1	7.6µM	0	0	0	0	-
CCOC(=O)c1c(NC(=O)/C=C/c2ccc(C)o2)sc(C)c1C	0	0	0	0	0	-
COc1ccc(C(=O)c2nccc3ccccc23)cc1	0	?	0	0	0	0
CC1CC(C)CN(C(=O)c2cc3cc(Br)cc(Br)c3o2)C1 (centres undefined)	17µM	?	?	0	0	0
CN(C(=O)CSc1nncc2ccccc12)c1ccccc1	-	0	0	-	-	-
C=CCNC(=S)Nc1sc2c(c1C(N)=O)CCCC2	15µM	?	0	0	0	-
CC1CCCN(C(=O)COC(=O)Cc2c(F)cccc2Cl)C1 (centres undefined)	17µM	?	?	?	?	-
O=S(=O)(Nc1cccc(-c2ccc(N3CCCCCC3)nn2)c1)c1ccccc1F	19µM	?	?	0	?	-
Brc1ccc(-c2nnc(SCCC3OCCCO3)o2)cc1	15µM	?	0	0	0	0
CNc1c([N+](=O)[O-])cnn1-c1ccccc1Cl	15µM	?	0	0	0	0
Cc1cc(C)cc(NC(=O)CCn2c(=O)c3cccn3c3ccccc32)c1	0	0	0	0	0	-
Cc1ccc(SCC(=O)Nc2cc([N+](=O)[O-])ccc2O)cc1	17µM	?	0	0	0	-
SMILES	FLuc counter	ELG1 repair inh	ELG1 genotoxic	NPC1 promoter act	Rab9 prom act	SMN2 splice up
Cc1cccc2c1cnn2C(=O)Nc1ccccc1Cl	1.7µM	?	?	?	?	-
Cn1c(CNC(=O)c2ccc(F)cc2)nc2ccccc21	0	0	0	0	0	0
CSc1n[nH]c(-c2ccc(C(F)(F)F)cc2)n1	17µM	?	?	?	?	-
Cc1ccc(-c2cc(C(=O)Nc3ccncc3)c3ccccc3n2)cc1	10.7µM	?	0	0	0	-
CC(C)Cn1nnnc1S(=O)(=O)CC#N	-	-	-	-	-	0
COc1ccccc1CCNC(=O)C(=O)NCC1OCCN1S(=O)(=O)c1ccc(OC)c(OC)c1 (centres undefined)	0	21µM	0	0	0	-
Cc1ccc(-c2csc3nc(-c4ccncc4)[nH]c(=O)c23)cc1	0	0	0	0	0	-

Screens as filed in PubChem BioAssay.
